Molecules are shown by their SMILES. In all, about 310,000 compounds went through this assay and about 14,000 (4.5%) showed an effect of 50% or more. Effects have a minus sign here. Many of the other results were omitted from the sample, so strong results are more common in it than they were.

Experimental findings from publication PMC4336329 (PLoS ONE, 2015) are described below.
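Also: peak tail current of the secondary pulse compared with the same well before compound.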

Sequence of human ether-à-go-go-related gene (hERG) potassium channel (Q12809 whole entry, looked up): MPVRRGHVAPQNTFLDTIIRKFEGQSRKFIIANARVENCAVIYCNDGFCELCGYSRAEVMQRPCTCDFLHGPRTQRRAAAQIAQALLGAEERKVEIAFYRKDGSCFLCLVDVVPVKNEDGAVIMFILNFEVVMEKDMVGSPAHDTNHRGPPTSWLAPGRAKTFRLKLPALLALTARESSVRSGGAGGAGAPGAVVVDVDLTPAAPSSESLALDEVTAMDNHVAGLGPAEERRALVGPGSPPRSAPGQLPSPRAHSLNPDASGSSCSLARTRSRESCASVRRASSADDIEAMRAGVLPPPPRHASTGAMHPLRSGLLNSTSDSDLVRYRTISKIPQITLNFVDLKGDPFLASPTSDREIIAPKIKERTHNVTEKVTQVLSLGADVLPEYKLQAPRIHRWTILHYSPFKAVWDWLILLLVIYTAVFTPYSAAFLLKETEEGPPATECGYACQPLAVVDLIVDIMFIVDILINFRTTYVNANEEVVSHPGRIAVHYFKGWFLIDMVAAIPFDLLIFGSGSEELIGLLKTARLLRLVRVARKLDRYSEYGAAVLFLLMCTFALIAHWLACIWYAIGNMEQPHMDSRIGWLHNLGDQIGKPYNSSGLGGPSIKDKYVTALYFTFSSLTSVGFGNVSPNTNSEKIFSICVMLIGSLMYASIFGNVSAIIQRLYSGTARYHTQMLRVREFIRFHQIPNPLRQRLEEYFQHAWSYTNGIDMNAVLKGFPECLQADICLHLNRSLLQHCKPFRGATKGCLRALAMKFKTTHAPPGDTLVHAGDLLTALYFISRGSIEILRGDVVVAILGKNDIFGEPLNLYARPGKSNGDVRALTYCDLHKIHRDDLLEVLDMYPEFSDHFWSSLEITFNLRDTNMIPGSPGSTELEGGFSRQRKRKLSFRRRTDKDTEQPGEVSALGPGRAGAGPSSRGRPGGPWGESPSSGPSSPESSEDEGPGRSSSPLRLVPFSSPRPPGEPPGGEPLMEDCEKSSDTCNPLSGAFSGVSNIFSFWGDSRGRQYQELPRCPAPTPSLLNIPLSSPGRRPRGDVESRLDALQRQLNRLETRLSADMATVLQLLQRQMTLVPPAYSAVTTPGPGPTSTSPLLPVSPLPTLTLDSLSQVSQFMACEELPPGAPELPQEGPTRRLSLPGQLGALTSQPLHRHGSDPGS

This assay concerns the target human ether-à-go-go-related gene (hERG) potassium channel (human, UniProt Q12809). Description: primary screen, population patch clamp on CHO cells stably expressing hERG; higher = less effect of the substance.
As to `CCN(CC)c1ccc2c(c1)oc(=O)c1c(Cl)cc(=O)oc12`, the “hERG current change (%, negative = inhibition) at 10uM” value is 14.8%.

Regarding `CCCCCCCN1CCC(=O)N(CCO)CC1`, the “hERG current change (%, negative = inhibition) at 10uM” value is given as -54.3%.

Regarding `CN(CC(=O)NCc1ccncc1)S(=O)(=O)c1ccc(Br)cc1`, the “hERG current change (%, negative = inhibition) at 10uM” value is reported as -13.4%.

Turning to `CCC(C)(C)NC(=O)c1ccc(Sc2nncn2C)c([N+](=O)[O-])c1`, the “hERG current change (%, negative = inhibition) at 10uM” value is reported as 3.37%.

Consider `Cc1cc(=O)[nH]c(/N=C(\N)Nc2ccc(SC(F)F)cc2)n1`, for which the “hERG current change (%, negative = inhibition) at 10uM” value is reported as -15.8%.

For the molecule `CCNC(=O)NC(=O)COC(=O)CCc1nc(=O)c2ccccc2n1C`, the “hERG current change (%, negative = inhibition) at 10uM” value is recorded as 4.87%.

As for `Cc1nn(-c2ccc(N3CCCCC3)nn2)c(C)c1CCC(=O)Nc1cccc(F)c1`, the “hERG current change (%, negative = inhibition) at 10uM” value was -19%.

For the molecule `O=C(c1ccc(COc2ccccc2Cl)o1)N1CCCC1`, the “hERG current change (%, negative = inhibition) at 10uM” value is -23.6%.

Take `COC(=O)c1oc2ccc(Br)cc2c1NC(=O)CCN1CCOCC1`: the “hERG current change (%, negative = inhibition) at 10uM” value is -17.7%.

On to `CC(C)C(=O)Nc1nc2ccc(S(C)(=O)=O)cc2s1`, for which the “hERG current change (%, negative = inhibition) at 10uM” value was 5.14%.

In the case of `COc1ccc(C2=C(C=Nc3c(C)n(C)n(-c4ccccc4)c3=O)C(c3ccccc3C)c3ccccc3O2)cc1OC` (stereo not drawn), the “hERG current change (%, negative = inhibition) at 10uM” value is 11.7%.

Take `Cc1c(NC(=O)C2(C)CCCCC2)c(=O)n(-c2ccccc2)n1C`: the “hERG current change (%, negative = inhibition) at 10uM” value is 6.22%.

Turning to `Cc1ccccc1C(=O)Nc1ccnn1C1CCN(CC2CC=CCC2)CC1` (stereo not drawn), the “hERG current change (%, negative = inhibition) at 10uM” value was -72.6%.

For `O=C(c1ccc2c(c1)OCO2)N1CCN(c2ccccc2)CC1`, the “hERG current change (%, negative = inhibition) at 10uM” value is -10.9%.

As for `O=C(COc1ccc2ccc(=O)oc2c1)NC1CCCC1`, the “hERG current change (%, negative = inhibition) at 10uM” value worked out at 13.4%.

`COCCn1c(SCC(=O)N(C)c2c(N)n(Cc3ccccc3)c(=O)[nH]c2=O)nnc1-c1cccc(C)c1`: the “hERG current change (%, negative = inhibition) at 10uM” value was found to be 24.7%.

As to `CCCCCC1CC(CC(=O)Nc2ccc([N+](=O)[O-])cc2)C(=O)O1` (stereo not drawn), the “hERG current change (%, negative = inhibition) at 10uM” value was -50%.

In the case of `CN(C)c1cc(-c2ccc(Cl)cc2)oc(=O)c1Cl`, the “hERG current change (%, negative = inhibition) at 10uM” value turned out to be -6.67%.

Consider `Cc1cc([N+](=O)[O-])ccc1NC(=O)CSc1nncn1-c1ccccn1`, for which the “hERG current change (%, negative = inhibition) at 10uM” value is -28.1%.

For the molecule `Cc1ccc(Cn2cc(C=O)c3ccccc32)cc1`, the “hERG current change (%, negative = inhibition) at 10uM” value is recorded as 1.48%.

On to `O=S(=O)(c1cccs1)N1CCN(Cc2nc3ccccc3s2)CC1`, for which the “hERG current change (%, negative = inhibition) at 10uM” value stood at -27.8%.

In the case of `CCN(CCC(=O)Nc1cc(OC)cc(OC)c1)Cc1ccccc1`, the “hERG current change (%, negative = inhibition) at 10uM” value is recorded as -65.1%.

Consider `Cc1ccccc1CC1(CO)CCCN(Cc2cn[nH]c2-c2ccccc2)C1` (stereo not drawn), for which the “hERG current change (%, negative = inhibition) at 10uM” value is listed as -23.9%.

As to `CN(C(=O)c1ccc(OC2CCN(CCc3ccccc3)CC2)cc1)C1CCOC1` (stereo not drawn), the “hERG current change (%, negative = inhibition) at 10uM” value turned out to be -25.3%.

For the molecule `Cc1c(Cl)cccc1NC(=S)NC(=O)c1cncc(Br)c1`, the “hERG current change (%, negative = inhibition) at 10uM” value came out at 17.6%.

Regarding `Cl.O=C(NC1CCN(Cc2ccccc2)CC1)c1cccc(OC(F)F)c1`, the “hERG current change (%, negative = inhibition) at 10uM” value is -74.1%.

As for `CC1CCN(c2c(NCC3CCC(C(=O)NCCc4ccc(Cl)cc4)CC3)c(=O)c2=O)CC1` (stereo not drawn), the “hERG current change (%, negative = inhibition) at 10uM” value is on record as -3.81%.

For the molecule `CCc1nc(OCCN(C)C)c2oc3ccccc3c2n1`, the “hERG current change (%, negative = inhibition) at 10uM” value is given as -4.1%.

With `CCn1c(=O)c(C(=O)NNC(=O)c2ccccc2Cl)c(O)c2ccccc21`, the “hERG current change (%, negative = inhibition) at 10uM” value was 7.09%.

For the molecule `CCN1CCN(CC(O)COCCOc2ccc(Br)cc2)CC1.Cl` (stereo not drawn), the “hERG current change (%, negative = inhibition) at 10uM” value is reported as -12.3%.

Consider `O=C(CCCSc1nc2ccccc2[nH]1)NCc1ccccc1Cl`, for which the “hERG current change (%, negative = inhibition) at 10uM” value is recorded as -19.3%.

For the molecule `CCOC(=O)C1(CC2CCCCO2)CCN(C(=O)Nc2ccc3c(c2)OCO3)CC1` (stereo not drawn), the “hERG current change (%, negative = inhibition) at 10uM” value was determined as 15.9%.

As for `CCOC(=O)CNC(=O)c1nn(-c2cccc(OC)c2)c(=O)c2ccccc12`, the “hERG current change (%, negative = inhibition) at 10uM” value is reported as -22.9%.

With `CC1(C)CC(=O)C2=C(C1)OC1=C(C(=O)CC(C)(C)C1)C2c1ccccc1`, the “hERG current change (%, negative = inhibition) at 10uM” value is recorded as 16.9%.

`C=CCn1c(SCc2ccccc2C#N)nnc1-c1ccccc1O`: the “hERG current change (%, negative = inhibition) at 10uM” value is reported as -23.7%.

Take `CC(C)NC(=NCc1ccc(Cl)cc1Cl)Nc1ccccc1`: the “hERG current change (%, negative = inhibition) at 10uM” value was -53%.

Turning to `c1ccc(CN=C2NN=C(c3cc4ccccc4o3)CS2)cc1`, the “hERG current change (%, negative = inhibition) at 10uM” value is recorded as -16.3%.

With `COc1ccc(C(=O)N/C(=C\c2cn(S(=O)(=O)N(C)C)c3ccccc23)C(=O)NCCCn2ccnc2)cc1`, the “hERG current change (%, negative = inhibition) at 10uM” value is 1.07%.

As to `COc1cc(C(=O)N2CCN(C(=O)c3cc(-c4ccc(Br)cc4)n[nH]3)CC2)cc(OC)c1OC`, the “hERG current change (%, negative = inhibition) at 10uM” value is -73.3%.

With `COc1ccc(OC)c(NC(=O)CSc2nnc(C3CCCCC3)n2N)c1`, the “hERG current change (%, negative = inhibition) at 10uM” value is -17.4%.

For `Cc1ccc(S(=O)(=O)CC(=O)Nc2ncc([N+](=O)[O-])s2)cc1`, the “hERG current change (%, negative = inhibition) at 10uM” value is reported as 21.8%.

For `COc1ccc(NC(=O)COC(=O)CCNS(=O)(=O)c2ccc(Cl)cc2)cc1`, the “hERG current change (%, negative = inhibition) at 10uM” value was -23.2%.

Turning to `O=C(NCCCN=C1NS(=O)(=O)c2ccccc21)c1ccc(S(=O)(=O)N2CCOCC2)cc1`, the “hERG current change (%, negative = inhibition) at 10uM” value is listed as 4.24%.

For `c1ccc2c(N3CCCC3)nc(-c3ccncc3)nc2c1`, the “hERG current change (%, negative = inhibition) at 10uM” value is listed as -56.9%.

Take `O=C(Nc1nsc(-c2ccccc2)n1)c1ccc(F)cc1`: the “hERG current change (%, negative = inhibition) at 10uM” value was -24.6%.

For the molecule `O=C(OCc1nnc(-c2ccccc2)o1)C1CC(=O)N(CCc2ccccc2)C1` (stereo not drawn), the “hERG current change (%, negative = inhibition) at 10uM” value is given as -31%.

Turning to `COc1ccc(-c2[nH]ncc2[C@@H]2C[C@H]3CN(Cc4ccccc4C)C(=O)[C@]34CCCN24)cc1`, the “hERG current change (%, negative = inhibition) at 10uM” value is -51.7%.

On to `O=C(CN1N=C(c2ccc(Cl)cc2)CCC1=O)NCCN1CCc2ccccc2C1`, for which the “hERG current change (%, negative = inhibition) at 10uM” value was -51.4%.

With `COCCn1nnnc1C(c1ccc(OC)cc1OC)N1CCN(c2ccccc2F)CC1.Cl` (stereo not drawn), the “hERG current change (%, negative = inhibition) at 10uM” value was -9.23%.

Regarding `CC1CCN(C(=S)SCc2nc(N)nc(Nc3ccccc3)n2)CC1`, the “hERG current change (%, negative = inhibition) at 10uM” value is on record as -2.72%.

On to `O=C(Cc1ccc(S(=O)(=O)N2CCOCC2)s1)N1CCN(c2cccc(C(F)(F)F)c2)CC1`, for which the “hERG current change (%, negative = inhibition) at 10uM” value worked out at -31.7%.

For `Cc1cc(NS(=O)(=O)c2ccc(NC(=O)CCc3ccccc3)cc2)no1`, the “hERG current change (%, negative = inhibition) at 10uM” value was 12.2%.

Turning to `CCCCN(CCCC)C(=O)c1sc2nc(N3CCOCC3)c3c(c2c1N)CCCC3`, the “hERG current change (%, negative = inhibition) at 10uM” value came out at 9%.

With `CCCCCCn1c(O)c(C=NCCN2CCOCC2)c(=O)[nH]c1=O`, the “hERG current change (%, negative = inhibition) at 10uM” value turned out to be -7.56%.
